Assay [1] is described as follows: CCTE_Deisenroth_5AR_NBTE_donor: CCTE's 5alpha-reductase NanoBRET Target Engagement Assay […], Deisenroth Lab (AID 2284319). To be noted: actives raise or lower the signal. The gist of the method:
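Donor NanoLuc luminescence at 460-20 nm is the read-out, serving artifact detection. Transiently expressed SRD5A2-NanoLuc in HEK293T; 5 h total chemical exposure, testosterone tracer added for the final 2 h; fitting bidirectional relative to DMSO baseline.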

Assay [2] is described as follows: CCTE_Deisenroth_5AR_NBTE_acceptor: CCTE's 5alpha-reductase NanoBRET Target Engagement Assay - Autofluorescence Screen, Deisenroth Lab (AID 2284321).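 Further: compound fluorescence in the acceptor channel under 460 nm excitation flags autofluorescence artifacts.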 To be noted: actives raise or lower the signal. The gist of the method:
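Autofluorescence check: ToxCast chemicals, nominal 100 uM, excitation 460 nm, n=3 runs. Acceptor fluorescence endpoint, bidirectional fit relative to DMSO. Parent assay in HEK293T, 5 h post-dose.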

Assay [3] concerns SRD5A2 (gene 6716). The experiment in a line: CCTE_Deisenroth_5AR_NBTE_ratio: CCTE's 5alpha-reductase NanoBRET Target Engagement Assay - Ratio, Deisenroth Lab (AID 2284322). Conditions: actives raise or lower the signal. Put shortly: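 HEK293T cells transiently expressing an SRD5A2-NanoLuc fusion (20 h post-transfection) were exposed to test chemical (10 nM - 29.9 uM, 8 points) for 3 h, then testosterone tracer for a further 2 h. Acceptor/donor BRET ratio was fitted bidirectionally against DMSO baseline.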

For assay [4], the system named is IYD (gene 389434). Put plainly: CCTE_GLTED_hIYD: CCTE's human Iodotyrosine Deiodinase (xIYD) Inhibition Assay, Great Lakes Toxicology and Ecology Division (GLTED) Lab (AID 2284317; active means hit-call score of the fitted dose curve at least 0.9, where 1 is the maximum;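 further: cell-free human IYD enzyme made in baculovirus insect cells; iodide freed from monoiodotyrosine measured by cerium arsenite color change at 420 nm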). Put shortly: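 Deiodination of MIT by insect-cell-produced human IYD is measured after a 3 h incubation with test chemical. Free iodide passes through a Dowex column and accelerates Sandell-Kolthoff Ce4+ reduction, read at 420 nm; run in triplicate.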

The subject of assay [5] is Brachyury (BRA) Protein Expression, Deisenroth Lab, TBXT (gene 6862). The experiment in a line: CCTE_Deisenroth_DEVTOX-GLR_legacy_Bra: (Legacy) CCTE's DevTox GLR-Endo Assay Evaluation of Brachyury (BRA) Protein Expression, Deisenroth Lab (AID 2284329). The gist of the method:
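Readout: percent Bra+ cells by high-content fluorescence imaging, Bra+ meaning mean intensity 5x BMAD over pluripotent control median. RUES2-GLR cells dosed twice over 48 h differentiation; DMSO-control median subtracted before concentration-response fitting.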

Assay [6] is described as follows: CCTE_Deisenroth_DEVTOX-GLR_legacy_CellCount: (Legacy) Viability Assessment in CCTE's DevTox GLR-Endo Assay, Deisenroth Lab (AID 2284331). Conditions: actives raise or lower the signal. The gist of the method: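 Nuclei count by fluorescence high-content imaging (5 fields/well) after 48 h differentiation of RUES2-GLR cells. Two exposures, 24 h apart; 1 nM - 200 uM series; n=4. Bidirectional fit vs DMSO.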

A short description of assay [7]: VALA_TUBHUV_Agonist_CellCount: Viability Assessment in the VALA Sciences human Umbilical Vein Endothelial Tubule Formation (TUBHUV) Agonism Assay (AID 2284309; active means hit-call score of the fitted dose curve at least 0.9, where 1 is the maximum). The gist of the method:
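Viability endpoint by fluorescent imaging of fixed nuclear/CD31-stained HUVEC–HDF co-cultures. Readout is cell count, fitted upward against 0.1% DMSO. Compound exposure was 72 h in 10 ng/ml VEGF, after 3-day co-culture priming.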

Assay [8] in a line: VALA_TUBHUV_Antagonist_CellCount: Viability Assessment in the VALA Sciences human Umbilical Vein Endothelial Tubule Formation (TUBHUV) Antagonism Assay (AID 2284310; active means hit-call score of the fitted dose curve at least 0.9, where 1 is the maximum). Put shortly: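 Read-out is imaged cell count after nuclear and CD31 staining, fitted against 0.1% DMSO vehicle. Compounds were added for 3 days, in 10 ng/ml VEGF assay medium, to HUVEC–HDF co-cultures pre-grown 3 days.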

A short description of assay [9]: VALA_TUBIPS_Antagonist_TubuleLength: VALA Sciences human iPS-derived Endothelial Tubule Formation (TUBIPS) Antagonist Assay (AID 2284313; active means hit-call score of the fitted dose curve at least 0.9, where 1 is the maximum). Put shortly:
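Tubule length was quantified by high-content imaging of CD31- and nuclear-stained cells, with 0.1% DMSO as neutral and 100 uM suramin as inhibition control. Compounds were applied for 3 days, in 10 ng/ml VEGF, to cultures pre-grown 3 days.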

The nature of assay [10]: VALA_MIGHUV2_WoundArea: VALA Sciences human Umbilical Vein Endothelial Cell Migration (MIGHUV) Assay, Area of Scratch Wound after Recovery (AID 2284316; active means hit-call score of the fitted dose curve at least 0.9, where 1 is the maximum). The gist of the method: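 Wound-area endpoint read by fluorescence imaging of Hoechst-stained nuclei after a 24 h recovery period following scratch of HUVEC monolayers (9000 cells/well). Chemicals dosed within 30 min post-scratch, triplicate 6-point series, 0.1% DMSO vehicle; Cytochalasin D positive control.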

Assay [11] in a line: VALA_TUBIPS_Antagonist_CellCount: Viability Assessment in the VALA Sciences human iPS-derived Endothelial Tubule Formation (TUBIPS) Antagonism Assay (AID 2284335; active means hit-call score of the fitted dose curve at least 0.9, where 1 is the maximum). How it is done: VALA_TUBIPS_Agonist is a cell-based, multiplexed assay that uses human iPS-derived endothelial cells (iPSC). Measurements were taken 72 hours after chemical dosing in a 96-well plate.VALA_TUBIPS_Antagonist_CellCount is the one of two assay components measured from the VALA_TUBIPS_Antagonist assay. It is designed to make measurements of viability, a form of viability reporter, as detected with fluorescence intensity signals by HCS Fluorescent Imaging technology. Data from the assay component VALA_TUBIPS_Antagonist_CellCount was analyzed at the endpoint, VALA_TUBIPS_Antagonist_CellCount, in the positive analysis fitting direction relative to DMSO as the negative control and baseline of activity. Using a type of viability reporter, loss-of-signal activity can be used to understand viability. To generalize the intended target to other relatable targets, this assay endpoint is annotated to the cell cycle intended target family, where the subfamily is cell count.
This HUVEC-HDF assay was designed to detect chemical suppression of tubulogenesis, i.e. antagonism. To measure tubulogenesis antagonism, HUVEC cells were co-cultured with HDF cells at a 1:3 ratio for 3-days in 10 ng/ml VEGF (i.e., favorable conditions with growth factors), then changed to assay medium containing 10 ng/ml VEGF and ToxCast compounds for an additional 3-day period. […]

Assay [12] is described as follows: VALA_MIGHUV1_ScratchOnly_WoundArea: VALA Sciences human Umbilical Vein Endothelial Cell Migration (MIGHUV) Assay, Area of Scratch Wound Inhibited Recovery (AID 2284336; active means hit-call score of the fitted dose curve at least 0.9, where 1 is the maximum). Put shortly: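 Wound area remaining after 24 h recovery imaged by Hoechst nuclear fluorescence in scratched HUVEC cultures, chemicals added within 30 min of scratching across a 6-point series. Gain of signal fitted against 0.1% DMSO; cytochalasin D positive control.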

The nature of assay [13]: CCTE_Mundy_HCI_iCellGluta_NOG_NeuriteLength: CCTE's Neurite Outgrowth Assay in iCellGluta cells for Neurite Length, Mundy Lab (AID 2284318; active means hit-call score of the fitted dose curve at least 0.9, where 1 is the maximum). Put shortly:
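Automated high-content imaging of betaIII-tubulin (Alexa Fluor-488) and Hoechst-stained cells gave neurite length, normalized to the DMSO baseline.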

Assay [14] in a line: VALA_TUBIPS_Agonist_TubuleLength: VALA Sciences human iPS-derived Endothelial Tubule Formation (TUBIPS) Agonism Assay (AID 2284311; active means hit-call score of the fitted dose curve at least 0.9, where 1 is the maximum). The gist of the method: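 Agonist-mode readout is the gain in imaged tubule length versus DMSO baseline. It was measured by fluorescence high-content imaging 72 h after dosing human iPSC-derived endothelial cells.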
Assay [15] in a line: VALA_TUBHUV_Antagonist_TubuleLength: VALA Sciences human Umbilical Vein Endothelial Tubule Formation (TUBHUV) Antagonism Assay (AID 2284325; active means hit-call score of the fitted dose curve at least 0.9, where 1 is the maximum). Put shortly: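 Tubule length was imaged via CD31 immunofluorescence after a further 3-day compound exposure in 10 ng/ml VEGF, following 3-day pre-culture of HUVEC with HDF at 1:3. Vehicle 0.1% DMSO; suramin (100 uM) inhibition control.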

Inconclusive results are not listed. The source made the active and inactive calls. How the source made its calls, unless noted: active means hit-call score of the fitted dose curve at least 0.9, where 1 is the maximum; inactive means score below 0.9.

As usually defined, the AC50 is the midpoint of the concentration-response curve, whichever way the signal moves. Turning to `O=[N+]([O-])c1ccc(O)cc1`, the result in [1] and in assay [2] was inactive. Moreover, in [3], the AC50 was 71.2 µM (active).
As for `COCC(C)O` (configuration not stated), the result in assay [1], in [2] and in [3] was inactive.
Regarding `CCC(=C(c1ccc(O)cc1)c1ccc(OCCN(C)C)cc1)c1ccccc1`, the outcome in assay [4] was inactive.
As for `C[C@@H]1C[C@H]2[C@@H]3CCC4=CC(=O)C=C[C@]4(C)[C@@]3(F)[C@@H](O)C[C@]2(C)[C@@]1(O)C(=O)COP(=O)(O)O`, the result in assay [5] and in [6] was inactive.
With `CC(C)(C)c1cccc(C(C)(C)C)c1O`, in assay [4], the AC50 was 100 µM (active).
In the case of `CCN(CC)CCNc1ccc(CNC=O)c2sc3ccc(OC)cc3c(=O)c12`, the outcome in assay [1], in assay [2] and in [3] was inactive.
Take `COCC(C)OCC(C)O` (configuration not stated): the call in [1], in [2] and in assay [3] was inactive.
`CCCCCCCCCCCCc1ccccc1S(=O)(=O)O`: the results for the AC50 in assay [7] and in assay [4] were 1.98 µM (active) and 34.4 µM (active), respectively. Also, the call in assay [8], in assay [9], in [10], in [11] and in assay [12] was inactive.
For `CC(C)(C)c1ccc(O)c(C(C)(C)C)c1`, the AC50 in assay [4] was 100 µM (active).
Regarding `OCCC(F)(F)C(F)(F)C(F)(F)C(F)(F)C(F)(F)C(F)(F)C(F)(F)C(F)(F)F`, the outcome in assay [13] was inactive.
With `CCCCCCCCCCCCCC[N+](C)(C)C`, the AC50 in [4] is 88.3 µM (active); in [1], 42.7 µM (active); in assay [2] it was 26.2 µM (active); in assay [3], 75.1 µM (active).
In the case of `CC(O)CO` (configuration not stated), the outcome in assay [5] and in assay [6] was inactive.
For the molecule `O=C1OC2(c3ccccc31)c1cc(Br)c(O)c(Br)c1Oc1c2cc(Br)c(O)c1Br`, the figures for the AC50 in [4] and in [3] were 42.2 µM (active) and 7.55 µM (active), respectively. The molecule was classed as inactive in [1] and in [2].
On to `C=C(C)C(=O)OCCC(F)(F)C(F)(F)C(F)(F)C(F)(F)C(F)(F)C(F)(F)F`, for which, in assay [13], the result was inactive.
Take `O=C(O)Cc1cc(I)c(Oc2cc(I)c(O)c(I)c2)c(I)c1`: the result in assay [7], in [14], in assay [9], in assay [10], in assay [15] and in assay [12] was inactive.

Values taken from PubChem BioAssay (EPA / NIEHS).
